Test results: the supplement of paper PMC7366291
Structures can show the parent of a compound that is named as a salt. ± gives the standard deviation or the standard deviation of the averaged measurements.

What was measured:
Details in all cases: 25 µM; exposure: 24-48 hpf
[1] = tested on: Danio rerio Tg(wt1b:EGFP) embryo, pronephros; test: glomerular separation, fold change vs DMSO control; higher = glomeruli further apart (abnormal)
Procedure, shortened: (§1)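 Each feature value is a fold change relative to the mean of same-day DMSO-treated embryos. Embryos of the Tg(wt1b:EGFP) zebrafish line, dechorionated, received 25 μM compound in 0.5% DMSO from 24 to 48 hpf at 28.5°C, in HEPES-buffered E3 with 0.003% PTU. Distances and angles were computed by a Fiji macro from 16 manually set reference points on maximum projections of dorsal pronephros images, and values beyond 2 SD of the feature mean were removed.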

[2] = tested on: Danio rerio Tg(wt1b:EGFP) embryo, pronephros; test: glomerular width (mean of left and right), fold change vs DMSO control; higher = wider glomerulus
Procedure, shortened: as §1

[3] = tested on: Danio rerio Tg(wt1b:EGFP) embryo, pronephros; test: fraction of imaged embryos annotated as normal kidney; higher = less nephrotoxic; extreme values may be limits of the assay
Procedure, shortened: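 From 24 to 48 hpf at 28.5°C, dechorionated Tg(wt1b:EGFP) zebrafish embryos in 12-well plates were kept in 5 mM HEPES-buffered E3 with 0.003% PTU, 0.5% DMSO and 25 μM compound. Pronephroi were imaged by widefield fluorescence at 470 nm and judged by eye from maximum projections. Reported is the proportion of embryos per treatment in the normal-kidney category.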

[4] = tested on: Danio rerio Tg(wt1b:EGFP) embryo, pronephros; test: pronephric angle neck segment to proximal convoluted tubule (mean of left and right), fold change vs DMSO control; higher = larger pronephric angle
Procedure, shortened: as §1

SMILES	glomerular separation [1]	glomerular width [2]	fraction of imaged embryos annotated as normal kidney [3]	pronephric angle neck segment [4]
C1N2CN3CN1CN(C2)C3 [Methenamine]	0.642 ± 0.2	0.975 ± 0.051	0.917	0.994 ± 0.029
Cc1onc(-c2c(Cl)cccc2Cl)c1C(=O)N[C@@H]1C(=O)N2[C@@H]1SC(C)(C)[C@@H]2C(=O)O [Dicloxacillin sodium salt hydrate]	1.24 ± 0.43	1.009 ± 0.0084	0.818	0.998 ± 0.017
COCCOC(=O)C1=C(C)NC(C)=C(C(=O)OC/C=C/c2ccccc2)C1c1cccc([N+](=O)[O-])c1 (stereo not drawn) [Cilnidipine]	3.85 ± 1.1	0.735 ± 0.012	0	1.248 ± 0.0032
Cc1ccc(O)c([C@H](CCN(C(C)C)C(C)C)c2ccccc2)c1 [Tolterodine tartrate]	1.13 ± 0.42	1.06 ± 0.022	0.818	0.986 ± 0.044
CC(C)OC(=O)CCC/C=C\C[C@@H]1[C@@H](CC[C@@H](O)CCc2ccccc2)[C@H](O)C[C@@H]1O [Latanoprost]	1.02 ± 0.44	1.05 ± 0.014	0.833	1.02 ± 0.013
CC(C)(Sc1cc(C(C)(C)C)c(O)c(C(C)(C)C)c1)Sc1cc(C(C)(C)C)c(O)c(C(C)(C)C)c1 [Probucol]	0.815 ± 0.18	0.925 ± 0.06	1	0.928 ± 0.023
O=C(O)c1ccccc1C(=O)Nc1ccc(S(=O)(=O)Nc2nccs2)cc1 [Phthalylsulfathiazole]	0.926 ± 0.31	1.02 ± 0.015	0.833	0.943 ± 0.071
CCC(=O)OCC(=O)[C@@]1(OC(=O)CC)[C@@H](C)C[C@H]2[C@@H]3CCC4=CC(=O)C=C[C@]4(C)[C@@]3(Cl)[C@@H](O)C[C@@]21C [Beclomethasone dipropionate]	1.04 ± 0.69	1.16 ± 0.021	0.417	1.16 ± 0.091
CNCC[C@@H](Oc1cccc2ccccc12)c1cccs1 [(R)-Duloxetine hydrochloride]	1.15 ± 0.49	1.046 ± 0.0076	1	0.986 ± 0.044
COc1cc(OC)c(C(=O)CCCN2CCCC2)c(OC)c1 [Buflomedil hydrochloride]	1.14 ± 0.33	1.08 ± 0.06	0.917	1.01 ± 0.053
c1ccc(CN(CC2=NCCN2)c2ccccc2)cc1 [Antazoline hydrochloride]	1.08 ± 0.41	1.04 ± 0.016	0.833	0.9446 ± 0.00065
CC(C)C(=O)OCC(=O)[C@@]12O[C@H](C3CCCCC3)O[C@@H]1C[C@H]1[C@@H]3CCC4=CC(=O)C=C[C@]4(C)[C@H]3[C@@H](O)C[C@@]12C [Ciclesonide]	1.7 ± 0.91	0.937 ± 0.0044	0.333	1.06 ± 0.066
